B1: unnamed (peptide)
chain: SLSRRRFSLPSMPNV

target: AgAbp1; assay: SPOT peptide array binding signal intensity (averaged, normalized) (arbitrary units (background-subtracted, floor 0; scale differs between SH3 domains)); higher = stronger binding of the SH3 domain to the peptide
Procedure, shortened: (§1)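 Binding signal refers to normalized, background-subtracted spot intensity averaged over replicates, expressed in arbitrary units that differ between domains. GST-fused SH3 domains from four yeast species were incubated at 10 μg/ml overnight at 4°C on cellulose membranes of synthetic 15-mer peptides with cysteines replaced by serines. Bound protein was detected with anti-GST antibody, an HRP anti-mouse secondary and luminol, and quantified with Genespotter.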

Row | Binder | SPOT peptide array binding signal intensity
1 | B1 | 83.5

target: AgBbc1; assay: as above
Procedure, shortened: as §1

Row | Binder | SPOT peptide array binding signal intensity
2 | B1 | 114

target: AgBem1-D1; assay: as above
Procedure, shortened: as §1

Row | Binder | SPOT peptide array binding signal intensity
3 | B1 | 418

target: AgBzz1-D1; assay: as above
Procedure, shortened: as §1

Row | Binder | SPOT peptide array binding signal intensity
4 | B1 | 44.5

target: AgBzz1-D2; assay: as above
Procedure, shortened: as §1

Row | Binder | SPOT peptide array binding signal intensity
5 | B1 | 72.5

target: AgCyk3; assay: as above
Procedure, shortened: as §1

Row | Binder | SPOT peptide array binding signal intensity
6 | B1 | 6.5

target: AgFus1; assay: as above
Procedure, shortened: as §1

Row | Binder | SPOT peptide array binding signal intensity
7 | B1 | 404

target: AgHof1; assay: as above
Procedure, shortened: as §1

Row | Binder | SPOT peptide array binding signal intensity
8 | B1 | 158

target: AgHse1; assay: as above
Procedure, shortened: as §1

Row | Binder | SPOT peptide array binding signal intensity
9 | B1 | 1010

target: AgLsb1; assay: as above
Procedure, shortened: as §1

Row | Binder | SPOT peptide array binding signal intensity
10 | B1 | 1240

target: AgLsb4; assay: as above
Procedure, shortened: as §1

Row | Binder | SPOT peptide array binding signal intensity
11 | B1 | 41.5

target: AgMyo5; assay: as above
Procedure, shortened: as §1

Row | Binder | SPOT peptide array binding signal intensity
12 | B1 | 3

target: AgNbp2; assay: as above
Procedure, shortened: as §1

Row | Binder | SPOT peptide array binding signal intensity
13 | B1 | 97.5

target: AgRvs167; assay: as above
Procedure, shortened: as §1

Row | Binder | SPOT peptide array binding signal intensity
14 | B1 | 5

target: AgSho1; assay: as above
Procedure, shortened: as §1

Row | Binder | SPOT peptide array binding signal intensity
15 | B1 | 28

target: AgSla1-D1-D2; assay: as above
Procedure, shortened: as §1

Row | Binder | SPOT peptide array binding signal intensity
16 | B1 | 60

target: AgSla1-D3; assay: as above
Procedure, shortened: as §1

Row | Binder | SPOT peptide array binding signal intensity
17 | B1 | 6

target: CaAbp1-D1; assay: as above
Procedure, shortened: as §1

Row | Binder | SPOT peptide array binding signal intensity
18 | B1 | 872

target: CaAbp1-D2; assay: as above
Procedure, shortened: as §1

Row | Binder | SPOT peptide array binding signal intensity
19 | B1 | 370

target: CaBbc1; assay: as above
Procedure, shortened: as §1

Row | Binder | SPOT peptide array binding signal intensity
20 | B1 | 471

target: CaBem1-D1; assay: as above
Procedure, shortened: as §1

Row | Binder | SPOT peptide array binding signal intensity
21 | B1 | 112

target: CaBzz1-D1; assay: as above
Procedure, shortened: as §1

Row | Binder | SPOT peptide array binding signal intensity
22 | B1 | 183

target: CaBzz1-D2; assay: as above
Procedure, shortened: as §1

Row | Binder | SPOT peptide array binding signal intensity
23 | B1 | 189

target: CaCyk3; assay: as above
Procedure, shortened: as §1

Row | Binder | SPOT peptide array binding signal intensity
24 | B1 | 87.5

target: CaFus1; assay: as above
Procedure, shortened: as §1

Row | Binder | SPOT peptide array binding signal intensity
25 | B1 | 1080

target: CaHof1; assay: as above
Procedure, shortened: as §1

Row | Binder | SPOT peptide array binding signal intensity
26 | B1 | 0.5

target: CaHse1; assay: as above
Procedure, shortened: as §1

Row | Binder | SPOT peptide array binding signal intensity
27 | B1 | 62.8

target: CaLsb1; assay: as above
Procedure, shortened: as §1

Row | Binder | SPOT peptide array binding signal intensity
28 | B1 | 13

target: CaLsb4; assay: as above
Procedure, shortened: as §1

Row | Binder | SPOT peptide array binding signal intensity
29 | B1 | 52.5

target: CaMyo5; assay: as above
Procedure, shortened: as §1

Row | Binder | SPOT peptide array binding signal intensity
30 | B1 | 14.5

target: CaNbp2; assay: as above
Procedure, shortened: as §1

Row | Binder | SPOT peptide array binding signal intensity
31 | B1 | 282

target: CaRvs167; assay: as above
Procedure, shortened: as §1

Row | Binder | SPOT peptide array binding signal intensity
32 | B1 | 27

target: CaRvs167-3; assay: as above
Procedure, shortened: as §1

Row | Binder | SPOT peptide array binding signal intensity
33 | B1 | 152

target: CaSho1; assay: as above
Procedure, shortened: as §1

Row | Binder | SPOT peptide array binding signal intensity
34 | B1 | 477

target: CaSla1-D1-D2; assay: as above
Procedure, shortened: as §1

Row | Binder | SPOT peptide array binding signal intensity
35 | B1 | 471

target: CaSla1-D3; assay: as above
Procedure, shortened: as §1

Row | Binder | SPOT peptide array binding signal intensity
36 | B1 | 133

target: ScAbp1; assay: as above
Procedure, shortened: as §1

Row | Binder | SPOT peptide array binding signal intensity
37 | B1 | 94

From the supplement of paper PMC4466140
